Measured values taken from ChEMBL document CHEMBL3988442, “University of Dundee, Small-Polar-MMV Screening Library” (2021).
The campaign covered roughly 38,000 compounds. About 1,200 (3.2%) showed an effect of 50% or more. The median lay at about -58%. For the sample, strong results were picked, then their nearest neighbours and some compounds at random.

tested on: Plasmodium falciparum; assay: Calibr Malaria Delayed Death Assay SOP; format: functional, organism-based; design: scale not given: in the data most compounds retested in dose-response had high values; conditions: concentration 4.99e-06 (unit not given; other assays of the set use mol/L)

| SMILES | Percent Effect |
| --- | --- |
| CC(=O)N1CCCN(Cc2ccon2)c2ccccc21 | -25.97% |
| Cc1ccc(NC(=O)NCCc2cnn(C)c2)c(N(C)C)n1 | -69.56% |
| O=S(=O)(CCCN1CCCC1Cn1cncn1)c1ccccc1 (configuration not stated) | -135.1% |
| CC(O)(CN1CCC(O)CC1)c1cccc(C(F)(F)F)c1 (configuration not stated) | 56.04% |
| CC(=O)Nc1ccc(CN(C)Cc2snnc2C)cc1 | -153.1% |
| COc1ccc(C2(NC(=O)c3ccc(=O)n(C)n3)CCCC2)cc1 | -78.19% |
| O=c1oc2ccccc2n1CCCN1CCCC1c1ccc(O)cc1 (configuration not stated) | 52.75% |
| Cc1nc(CNC(=O)Nc2cc(C(F)(F)F)c[nH]c2=O)cs1 | -139.2% |
| c1ccc(-c2cc(CN3C[C@H]4CC[C@H]3C4)on2)cc1 | 2.742% |
| Cc1cc(CN(C)CC2CCCN(CCc3ccc(Cl)cc3)C2)[nH]n1 (configuration not stated) | -73.95% |
| Clc1ccc(C(CNCc2ccncc2)n2cccn2)cc1 (configuration not stated) | -53.83% |
| COc1ccc(-c2cccc3c2OC(CN)C3)cc1F (configuration not stated) | 62.39% |
| COc1cc(C2CC(=O)Nc3c2nc2n3CCCC2)cc(OC)c1O (configuration not stated) | -209% |
| O=C(CC1NC(N2CCc3ccccc32)=NC1=O)Nc1ccc(Cl)cc1 (configuration not stated) | -176.9% |
| CCOCCN1CCN(CC(O)c2cc(Cl)ccc2Cl)CC1 (configuration not stated) | 77.57% |
| Cn1cc(CN2CCCC23CCN(c2nc4ccccc4s2)CC3)cn1 | 50.94% |
| CCc1ccc(-c2cc(C(F)(F)F)nc(N3CCC(N)CC3)n2)cc1 | 81.95% |
| CN[C@@H](C)C(=O)N(Cc1cccc(C)c1)Cc1ccccc1OC | 83.47% |
| CCc1cc(N2CCC(Nc3ccc(Cl)cn3)CC2)ncn1 | -58.54% |
| Cc1c(C(C)NCC2CCCC2)cnn1-c1ccc(F)cc1F (configuration not stated) | 70.86% |
| CCN1CCN(c2ccc(F)cc2C(C)NCc2noc(C)n2)CC1 (configuration not stated) | 52.85% |
| COc1ccccc1C1(CNc2nnc(C)c(C)c2C#N)CCCC1 | 56.81% |
| NC(=O)CCC1CCCN(c2ccnc3cc(F)ccc23)C1 (configuration not stated) | 82.57% |
| Cc1ccc(-c2cc(C(=O)NCCCc3csc(N)n3)[nH]n2)o1 | 18.73% |
| Cc1cccc(-c2ncc(CNC(C)Cc3ncccc3C)cn2)c1 (configuration not stated) | -10.25% |
| COc1ccc(-n2nnnc2C(C)(C)Nc2ccc(C)cc2C)cc1 | -134.7% |

| SMILES | Percent Effect |
| --- | --- |
| COCc1nc(CNC(=O)C(C)n2ccnc2C(C)C)no1 (configuration not stated) | -17.51% |
| Cc1cccc(CN2CCC(c3nnsc3S(C)(=O)=O)CC2)c1 | -50.13% |
| O=c1c(CN2CCCCCC2)coc(O)c1CN1CCCCCC1 | 53.69% |
| COc1ccc(OCC2CCCN(Cc3ccncc3)C2)cc1 (configuration not stated) | 2.701% |
| Cc1cc(NC(=O)NC2CCN(C(C)C)CC2)c2ncccc2c1 | 79.09% |
| CCC(C)N(Cc1c[nH]c(C)n1)Cc1ccccc1Cl (configuration not stated) | 47.84% |
| COc1ccccc1OC1CN(C(=O)C(c2ccc(F)cc2)N(C)C)C1 (configuration not stated) | 0.4692% |
| c1cnn(CCNCc2cnc(N3CCOCC3)nc2)c1 | -160.5% |
| CC(C)Nc1nc(N2CCCC2)nc2c1CN(C)CC2 | 48.45% |
| CC[C@@H](C)[C@@H](N)C(=O)Nc1cccc(-c2cnc(NCCO)nc2)c1 | -39.72% |
| Cc1noc(C)c1CS(=O)(=O)CC(=O)N(C)Cc1cccc(F)c1 | -32.62% |
| CCN(CC)C(=O)N1CCN(Cc2cnc(C)nc2)[C@H]2CS(=O)(=O)C[C@H]21 | -158.8% |
| COc1ncc(C(=O)NCc2ccc(Br)cc2)cn1 | -41.11% |
| COc1cccc(-c2n[nH]cc2CNC2CCC(O)CC2)c1.Cl (configuration not stated) | -76.02% |
| Cc1nc(CN2CCCN(Cc3nc4ccccc4o3)CC2)no1 | -14.25% |
| CCn1nc(C)cc1C(=O)N1C[C@@H]2C[C@@H](c3noc(C)n3)O[C@@H]2C1 | -70.6% |
| Cc1c(C(=O)NCCCC(N)=O)sc2ccc(F)cc12 | -72.75% |
| CN(C)c1nc(N)nc(CN2CCC(c3ccccc3)CC2)n1 | 80.66% |
| CC(OCC(F)(F)F)C(=O)N1CCOCC1 (configuration not stated) | -69.84% |
| COc1c(C)cnc(CN(C)C2CCOC3(CCOCC3)C2)c1C (configuration not stated) | -5.784% |
| CN(C)CCn1c2c(ccc1=O)CC(NC(=O)c1cnccn1)CC2.O=C(O)C(F)(F)F (configuration not stated) | -12.74% |
| O=C(NCCN1CCC(c2cccs2)CC1)c1ccc(F)cc1Cl | -24.2% |
| CC(C)Nc1ncnc2c1CCN(C(=O)CC1CCCC1)CC2 | -30.46% |
| COc1ccc(CCN(C)C(=O)CN2C(=O)OC[C@@H]2C(C)C)cc1OC | -25.4% |
| CN(C)CCNC(=O)c1cc2c(s1)CCN2S(C)(=O)=O | -66.69% |
| O=C(COCC1CC1)Nc1ncccc1I | -99.18% |

| SMILES | Percent Effect |
| --- | --- |
| O=C(Nc1cccnc1N1CCSCC1)c1ccc2c(c1)CCC2 | -3.12% |
| Cc1c(C)n(CC(O)CN2CCC(C)CC2)c2c(Cl)cccc12 (configuration not stated) | 82.43% |
| CCS(=O)(=O)c1ccc(N2CCC(NC(C)=O)CC2)cc1 | -87.36% |
| COc1ccc(CN2CCN(CCn3ccnc3)CC2)cc1F | -77.09% |
| CN(C)C1CCCN(C(=O)NCCc2cc(F)ccc2F)C1 (configuration not stated) | -83% |
| Cc1n[nH]cc1C(=O)N1CCCC(c2cccc(-n3ccnc3)n2)C1 (configuration not stated) | -34.99% |
| CCC(NC(=O)CC(F)(F)F)c1ccccc1OCC(=O)N1CCCC1 (configuration not stated) | 15.61% |
| COCCC1COC2(CCN(C(=O)c3cccnc3)CC2)C1.O=C(O)C(F)(F)F (configuration not stated) | -117.3% |
| CS(=O)(=O)CCOc1nc(-c2ccccc2Cl)no1 | -35.46% |
| Cn1cc(CN2CCCN(CCCc3ccccc3)CC2)cn1 | -23.65% |
| O=C(c1ccccc1)N1CC[C@H]2C[C@H](c3nnc(C4CC4)o3)O[C@@H]2C1 | -87.6% |
| CCOC(=O)C1(CCOC)CCCN(Cc2nccn2CC)C1 (configuration not stated) | 6.985% |
| Cc1cc(C)c2[nH]c(=O)c(CN3CCC(O)(CN(C)C)C3)cc2c1 (configuration not stated) | 5.101% |
| O=C(O)C(F)(F)F.O=C(O)C(F)(F)F.c1cncc(-c2ccc3c(c2)CCC32CCN(Cc3ccco3)CC2)c1 | 73.11% |
| CC(C(=O)Nc1cccc(Cl)c1SC(F)F)S(C)(=O)=O (configuration not stated) | -87.5% |
| O=C1CC(c2ccc(O)cc2)c2sc(C(=O)O)c(-c3ccccc3)c2N1 (configuration not stated) | -164.8% |
| CC(=O)Nc1nc(CS(=O)(=O)Cc2ccccc2)cs1 | -16.97% |
| CN1CCN(Cc2ccccc2CNC(=O)c2cc(Cl)ccc2F)CC1 | 65.2% |
| Cc1ccc(CN2CCC3(CCCN(C(=O)N(C)C)C3)C2)cc1 (configuration not stated) | -64.1% |
| O=C(NC[C@H]1OC[C@@H]2CCN(Cc3ccco3)C[C@@H]21)c1ccsc1.O=C(O)C(F)(F)F | -100.7% |
| Cc1cccc(-c2[nH]ncc2CNCC2CCN(CC(C)O)CC2)c1 (configuration not stated) | -49.15% |
| O=C1CCCN1Cc1ncn2c1CN(C(=O)C1CC=CC1)CCC2 | -7.909% |
| COCC(=O)Nc1ccc2c(c1)C1(CCOCC1)CN2CCF.O=C(O)C(F)(F)F | -73.75% |
| CCC(=O)N1CCC2(CC1)CC(NC(=O)N(C)C)c1cc(C)ccc12 (configuration not stated) | -96.24% |
| CSCc1cccc(S(=O)(=O)NCCO)c1 | -54.99% |
| CCc1cc(CNC(=O)N(C2CC2)C(C)c2ccco2)on1 (configuration not stated) | -36.38% |

| SMILES | Percent Effect |
| --- | --- |
| CC(C)(C)c1cc2ncn(CCCN3CCCCC3CO)c(=O)c2s1 (configuration not stated) | -23.08% |
| COc1ccc(C(=O)NCCN2CCC(c3cccs3)CC2)cc1OC | 29.34% |
| CC[C@@]1(O)CCN(c2ncc(Cl)cc2F)C[C@H]1O | -98.16% |
| CC(=O)N1CCOC2(CCCN(C(=O)c3ccc(Cl)cc3)C2)C1 (configuration not stated) | -118.1% |
| CN(C)S(=O)(=O)N1CC[C@]2(O)CCN(Cc3cccc(C#N)c3)C[C@@H]2C1 | -65.92% |
| CN(C)CC1CSCCCN1C(=O)c1ccc(C(C)(C)C)cc1 (configuration not stated) | 0.9343% |
| COc1ccc(F)c(CN2CC(=O)N(c3ccccc3C)CC2C)c1 (configuration not stated) | 6.943% |
| O=C(Nc1cnccn1)[C@H]1CC[C@@H]2[C@@H](CCN2Cc2ccccn2)O1.O=C(O)C(F)(F)F | -97.13% |
| CCN(CC1CCCN(CCc2cccc(OC)c2)C1)C(=O)CN(C)C (configuration not stated) | 83.05% |
| CCCNC(=O)CNc1ccccc1OCCC(=O)OC | -87.74% |
| CSc1ccc(-c2nc(CN3CCNCC3C)c(C)o2)cc1 (configuration not stated) | 34.18% |
| Cc1ccc(-c2n[nH]cc2CNCC2CCS(=O)(=O)C2)o1 (configuration not stated) | -9.681% |
| O=C(CNc1cc(-n2cnnn2)ccc1F)NCc1ccccc1 | -22.04% |
| CC(c1ccc(F)c(F)c1)N1CCN(Cc2nccn2C)CC1 (configuration not stated) | -18.79% |
| Cc1nn2c(-c3cnn(C)c3)nnc2s1 | -96.58% |
| CNCc1cc(F)ccc1Oc1ccc(F)cc1 | 15.63% |
| Cl.N[C@@H](Cc1ccccc1)c1nnc(S(=O)(=O)Cc2ccc(Cl)cc2)o1 | -112.8% |
| COc1cccc(CN2CC[C@H]3[C@@H](C2)[C@H](c2ccsc2)CN3C(C)=O)c1 | 52.59% |
| Cc1ccc(C(=O)N2CC[C@]3(C[C@@H](OCc4ccccn4)CO3)C2)nc1.O=C(O)C(F)(F)F.O=C(O)C(F)(F)F | -9.931% |
| Cc1c[nH]c(CN2CCC3(CCCN(Cc4ccc(F)c(F)c4)C3)C2)n1 (configuration not stated) | 79.41% |
| Cc1cc(-n2cccn2)ccc1CN1CCOCC(CN(C)C)C1 (configuration not stated) | 73.33% |
| C[C@@H]1CN(C2(C(=O)N3CCNCC3)Cc3ccccc3C2)C[C@H](C)O1 | 61.74% |
| Cc1nc(NC(=O)c2c(-n3cnnn3)sc3c2CCC3)sc1C | -110.9% |
| CCCOc1cc(C)ccc1NC(=O)NCCNC(=O)C(C)C | -67.23% |
